Reference: PubChem BioAssay
Results filed as inconclusive are left out. Active and inactive are the calls of the source.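 Rule for the calls, unless noted: active = viability loss from added drug above about 55%, and viability with drug at most 40%, in both replicates (limit read from the data, passing the limit was not always enough); inconclusive = both conditions met in only one replicate; inactive = neither replicate meets both conditions.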

Experiments:
[1] = Her2 expression decrease, cell viability multiplex – SKBR3 breast tumor cells, AlphaScreen, ATP viability, primary screen (AID 461;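 active = Her2 level under about 52% in both replicate screens, with viability over 70% of control, limit read from the data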;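 for Her2 level: lower value means less Her2 protein in the cells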;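 for viability: percent of carrier control wells set as 100% viability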); conditions: SKBR3 Her2 protein level, 18-24 h, measured here: SKBR3 viability, ATP luminescence, at 10 µM
[2] = target: Receptor tyrosine-protein kinase erbB-2 (Homo sapiens) (UniProt P04626); test: as above; conditions: 18-24 h, at 10 µM, stronger effect = lower value
Sequence of Receptor tyrosine-protein kinase erbB-2 (Homo sapiens) (P04626 whole entry, looked up): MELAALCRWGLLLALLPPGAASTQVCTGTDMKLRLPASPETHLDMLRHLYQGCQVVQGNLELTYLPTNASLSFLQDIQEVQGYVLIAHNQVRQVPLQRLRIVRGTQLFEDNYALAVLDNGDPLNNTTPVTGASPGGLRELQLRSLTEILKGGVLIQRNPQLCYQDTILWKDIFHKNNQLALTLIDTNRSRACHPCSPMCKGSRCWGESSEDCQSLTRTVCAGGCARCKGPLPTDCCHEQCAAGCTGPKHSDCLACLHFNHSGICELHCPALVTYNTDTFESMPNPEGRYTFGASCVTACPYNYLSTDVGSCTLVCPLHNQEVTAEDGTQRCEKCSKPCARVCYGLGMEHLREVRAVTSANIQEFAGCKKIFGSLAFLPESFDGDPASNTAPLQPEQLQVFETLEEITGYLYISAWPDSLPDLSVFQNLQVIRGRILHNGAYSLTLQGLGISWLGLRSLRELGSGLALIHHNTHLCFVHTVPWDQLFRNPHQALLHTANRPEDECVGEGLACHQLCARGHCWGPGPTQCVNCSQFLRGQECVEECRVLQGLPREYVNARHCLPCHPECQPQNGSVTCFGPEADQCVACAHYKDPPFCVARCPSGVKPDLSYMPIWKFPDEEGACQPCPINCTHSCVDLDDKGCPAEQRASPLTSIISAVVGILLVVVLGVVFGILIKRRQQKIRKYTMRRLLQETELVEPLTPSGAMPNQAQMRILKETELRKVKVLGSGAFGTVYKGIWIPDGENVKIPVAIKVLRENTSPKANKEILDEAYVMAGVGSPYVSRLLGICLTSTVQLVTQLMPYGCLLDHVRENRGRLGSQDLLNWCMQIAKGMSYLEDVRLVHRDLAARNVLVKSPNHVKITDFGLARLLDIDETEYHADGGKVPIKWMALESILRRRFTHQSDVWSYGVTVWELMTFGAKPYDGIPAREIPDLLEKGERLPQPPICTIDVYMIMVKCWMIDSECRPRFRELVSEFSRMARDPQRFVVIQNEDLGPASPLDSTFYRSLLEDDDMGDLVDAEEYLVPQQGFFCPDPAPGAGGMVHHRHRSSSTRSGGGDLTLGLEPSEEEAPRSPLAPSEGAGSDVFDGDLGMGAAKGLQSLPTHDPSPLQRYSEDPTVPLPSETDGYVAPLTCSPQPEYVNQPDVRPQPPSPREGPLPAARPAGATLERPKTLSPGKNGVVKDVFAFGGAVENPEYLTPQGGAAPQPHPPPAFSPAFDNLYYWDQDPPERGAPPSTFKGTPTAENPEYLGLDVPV

[3] = reduced viability of SK-BR-3 breast cancer cells – cell-based, 24 h, human, pilot screen (AID 572;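 active = viability at or below 10% of carrier control in both of two separate runs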;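 note: compound exposure lasted between 18 and 24 h rather than exactly 24 h; 100% = carrier-treated control wells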); conditions: SK-BR-3 viability, CellTiter-Glo luminescence, at 10 µM, stronger effect = lower value
[4] = HUVEC growth inhibition – cell-based, human, primary screen (AID 575;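 active = viability at or below 30% in both replicate assays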;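 note: 100% = median of untreated cell wells with 0.1% DMSO on each plate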); conditions: HUVEC proliferation, CellTiter-Glo luminescence, 72 h; at 10 µM; stronger effect = lower value
[5] = H69AR cell proliferation blockers – human, duplicate replicates, primary screen (AID 580;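 active = viability at or under a set limit in both replicates, limit being median viability minus 3 SD, cut at about 48% in these data, passing the limit was not always enough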;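 note: 100% = mean luminescence of untreated wells and 0% = no signal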); conditions: H69AR lung tumor cells viability, ATP luminescence, 72 h; at 10 µM; stronger effect = lower value
[6] = MRP1 drug-resistance reversers in H69AR cells – cell-based, doxorubicin co-treatment, pilot screen (AID 601); conditions: CellTiter-Glo, 72 h, at 10 µM; for differential viability (reversal): stronger effect = higher value
[7] = yeast transport mutant growth inhibition pilot in 384-well plates, post-Golgi transport modulator project (AID 636; in the data active = inhibition above about 31%); conditions: absorbance 615 nm, about 18 h, stronger effect = higher value
[8] = growth suppression of yeast trafficking mutant, preliminary HTS, modulators of trafficking downstream of Golgi apparatus project, 1536-format plate, OD 615 nm (AID 637; in the data active = inhibition above about 30%); conditions: yeast transport mutant growth, absorbance 615 nm, 18 h; stronger effect = higher value
[9] = S. cerevisiae growth inhibition in permissive medium (OD615), pilot counter-assay for S. cerevisiae lifespan shortening project, permissive growth control (AID 705;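 active = growth inhibition above 25% in both replicates, a cutoff set 3 SD above the mean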); conditions: OD615, 24 h, at 10 µM, stronger effect = higher value
[10] = S. cerevisiae growth inhibition in restrictive medium, OD615, pilot screen, restrictive growth control, yeast lifespan reduction project (AID 706;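 active = growth inhibition above a set limit, 3 SD over mean compound inhibition, in both replicates, cut at about 43% in these data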;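 note: modified DeaD lifespan yeast strain shifted to restrictive glucose medium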); conditions: OD615, 48 h, at 10 µM, stronger effect = higher value
[11] = doxorubicin toxicity protection in MRP-1 cells – H69AR cells, CellTiter-Glo, duplicate, MRP-1 activator project, pilot screen (AID 807;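 active = viability increase at or above a cutoff of the median across tested compounds plus 3 SD, cut at about 8.5% in these data, passing the limit was not always enough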;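 note: compound pretreatment 18-22 h then 72 h combined with doxorubicin; 0% = doxorubicin alone and 100% = vehicle without doxorubicin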); conditions: H69AR viability with doxorubicin, CellTiter-Glo luminescence; at 10 µM; stronger effect = higher value
[12] = viability of HCT116 without oncogenic beta-catenin – human colon tumor cells, pilot screen (AID 823;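 active = cell viability at or below a set limit in both duplicate runs, the limit being the all-compound median minus 4 SD, cut at about 23% in these data, passing the limit was not always enough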;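 note: 0% = wells killed by 20 µM Hyamine and 100% = untreated DMSO cell wells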); conditions: HCT116 beta-catenin knockout viability, CellTiter-Glo, 60 h; at 10 µM; stronger effect = lower value
[13] = viability of PTEN-null HCT116 cells – cell-based, HCT116 clonal line, CellTiter-Glo, pilot screen (AID 824;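 active = viability at or below 27.92% in each of two runs, the all-compound median minus 4 SD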;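 note: 0% = 20 µM Hyamine control and 100% = vehicle cell control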); conditions: HCT116 PTEN-deleted viability, 60 h, at 10 µM, stronger effect = lower value
[14] = RAM pathway blockade in budding yeast – dse1pr::URA3 reporter, 5-FOA selection, pilot screen (AID 869;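 active = inhibition over a set limit, the all-compound mean plus 3 SD, in both replicate runs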;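 note: 0% = DMSO wells with no growth and 100% = 10 µM 1-NA-PP1 with full growth; RAM network block rescues cells from 5-FOA so hits raise OD615 growth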); conditions: S. cerevisiae dse1pr::URA3 5-FOA growth, OD615, 2 d; at 10 µM; stronger effect = higher value; strain carries analog-sensitive mutant Cbk1 kinase
[15] = RAM signaling pathway blockade in yeast – S. cerevisiae, Pdr1DBD-CYC8 efflux-inhibited sensitized strain, primary screen (AID 1298;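 active = RAM network inhibition above 8.4% in each of two replicates, 3 SD over the compound average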;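 note: 0% = DMSO untreated cells without growth and 100% = 10 µM 1-NA-PP1 full growth; higher means more yeast growth rescued from 5-FOA killing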); conditions: S. cerevisiae cbk1-as DSE1-URA3 strain, 5-FOA growth OD615, 2 d; at 50 µM; stronger effect = higher value
[16] = H69AR cells + 2 uM doxorubicin, measured here: viability with 2 uM doxorubicin, stronger effect = lower value
[17] = H69AR cells, compound alone cytotoxicity

Row | SMILES | viability [1] [%] | Her2 level [2] | viability [3] | viability [4] | viability [5] | differential viability (reversal) ([6]; H69AR cells + 2 uM doxorubicin) | viability [6, 16] [%] | viability [6, 17] [%] | inhibition [7] | inhibition [8] | growth inhibition [9] | growth inhibition [10] | viability increase [11] | viability [12] | viability [13] | inhibition [14] | RAM network inhibition [15]
1 | Cc1cc(N=Cc2cc(Br)ccc2O)no1 | 108 | 118% (inactive) | 108% (inactive) | 74.4% (inactive) | 73.1% (inactive) | -28.9% (inactive) | 102 | 73.1 | -3.72% (inactive) | -6.67% (inactive) | -13% (inactive) | -22.7% (inactive) | -2.84% (inactive) | 90.8% (inactive) | 95.8% (inactive) | 0.26% (inactive) | -1.15% (inactive)
2 | COc1cc(NC(=O)CN(c2cc(C)cc(C)c2)S(=O)(=O)c2c(C)noc2C)cc(OC)c1 | 88.5 | 108% (inactive) | 88.5% (inactive) | 80.8% (inactive) | 83.8% (inactive) | -0.43% (inactive) | 84.3 | 83.8 | 0.9% (inactive) | -5% (inactive) | -14.8% (inactive) | -18.5% (inactive) | -4.92% (inactive) | 92.3% (inactive) | 87.5% (inactive) | 2.82% (inactive) | 4.61% (inactive)
3 | CS(=O)(=O)NCCSCc1c(F)cccc1Cl | 89.5 | 107% (inactive) | 89.5% (inactive) | 100% (inactive) | 102% (inactive) | 12.5% (inactive) | 89.7 | 102 | 0.4% (inactive) | -8.06% (inactive) | -2.46% (inactive) | -2.41% (inactive) | 0.04% (inactive) | 96.2% (inactive) | 91.9% (inactive) | 1.1% (inactive) | 1.27% (inactive)
4 | Cc1cccnc1-n1c(CCN2C(=O)c3ccccc3C2=O)nc2ccccc2c1=O | 89.5 | 106% (inactive) | 89.5% (inactive) | 89.2% (inactive) | 95.1% (inactive) | 4.03% (inactive) | 91.1 | 95.1 | 1.28% (inactive) | -10.3% (inactive) | 6.29% (inactive) | -3.29% (inactive) | -2.01% (inactive) | 102% (inactive) | 97.4% (inactive) | 0.525% (inactive) | 3.68% (inactive)
5 | CCOC(=O)C1CCN(C(=O)CN(c2ccc(Cl)c(C(F)(F)F)c2)S(C)(=O)=O)CC1 | 112 | 100% (inactive) | 112% (inactive) | 107% (inactive) | 92.1% (inactive) | -9.81% (inactive) | 102 | 92.1 | -0.65% (inactive) | -2.5% (inactive) | -11.9% (inactive) | -8.95% (inactive) | -3.24% (inactive) | 88.1% (inactive) | 84.7% (inactive) | -0.1% (inactive) | 0.63% (inactive)
6 | CC(C)n1c(CN2CCN(C)CC2)nc2c1c(=O)n(C)c(=O)n2C | 95.5 | 86% (inactive) | 95.5% (inactive) | 93.8% (inactive) | 98.5% (inactive) | 9.28% (inactive) | 89.2 | 98.5 | -7.57% (inactive) | 1.8% (inactive) | -7.82% (inactive) | 4.92% (inactive) | 0.07% (inactive) | 101% (inactive) | 103% (inactive) | 0.885% (inactive) | 5.22% (inactive)
7 | COc1cccc(C(=O)Nc2cc(C)c3c(=O)oc4ccccc4c3n2)c1 | 80.5 | 62.5% (inactive) | 80.5% (inactive) | 57.6% (inactive) | 81.9% (inactive) | -19.4% (inactive) | 101 | 81.9 | -6.53% (inactive) | -4.67% (inactive) | -1.54% (inactive) | -1.12% (inactive) | 3.07% (inactive) | 85.2% (inactive) | 81.7% (inactive) | 2.74% (inactive) | 4.69% (inactive)
8 | Cc1nnc(NC(=O)c2ccco2)s1 | 98.5 | 92.5% (inactive) | 98.5% (inactive) | 98.6% (inactive) | 104% (inactive) | 7.39% (inactive) | 96.3 | 104 | -4.13% (inactive) | 7.21% (inactive) | -10.1% (inactive) | -8.55% (inactive) | 4.22% (inactive) | 94.9% (inactive) | 97.2% (inactive) | 0.67% (inactive) | 0.21% (inactive)
9 | CC(C)(O)C#Cc1ccc(C(=O)N2CCN(C(=O)c3ccco3)CC2)cc1 | 102 | 88% (inactive) | 102% (inactive) | 108% (inactive) | 96.9% (inactive) | 8.95% (inactive) | 87.9 | 96.9 | -3.87% (inactive) | 2.74% (inactive) | -17.3% (inactive) | -11.2% (inactive) | -0.62% (inactive) | 92.4% (inactive) | 99.8% (inactive) | 0.66% (inactive) | 2.19% (inactive)
